Data taken from PubChem BioAssay AID651804 (National Center for Advancing Translational Sciences (NCATS), 2012).
The whole screen tested about 1,200 compounds, of which about 20 (2%) were called active. Inconclusive results (about 23%) are left out. The full list was thinned out, with actives kept by preference. Values without a mark were called inactive. Calls follow the shape of the dose curve; as a rule, active = well fitted inhibition curve with a large enough effect; inconclusive = small, poorly fitted or top-dose-only effect; inactive = no such curve, though single readings can be large or run the other way.

What follows are molecules tested against Transcriptional regulator ERG (Homo sapiens) (UniProt P11308) (assay: qHTS for Small Molecule Inhibitors of the ERG Ets/DNA interaction: HTRF assay against cherry picks). Settings: His-ERG Ets domain with biotin-DNA; series mostly up to 154 µM; activity change, negative = inhibition: at the top concentration.
Transcriptional regulator ERG (Homo sapiens), sequence (P11308 whole entry, looked up, the tested form may be a part): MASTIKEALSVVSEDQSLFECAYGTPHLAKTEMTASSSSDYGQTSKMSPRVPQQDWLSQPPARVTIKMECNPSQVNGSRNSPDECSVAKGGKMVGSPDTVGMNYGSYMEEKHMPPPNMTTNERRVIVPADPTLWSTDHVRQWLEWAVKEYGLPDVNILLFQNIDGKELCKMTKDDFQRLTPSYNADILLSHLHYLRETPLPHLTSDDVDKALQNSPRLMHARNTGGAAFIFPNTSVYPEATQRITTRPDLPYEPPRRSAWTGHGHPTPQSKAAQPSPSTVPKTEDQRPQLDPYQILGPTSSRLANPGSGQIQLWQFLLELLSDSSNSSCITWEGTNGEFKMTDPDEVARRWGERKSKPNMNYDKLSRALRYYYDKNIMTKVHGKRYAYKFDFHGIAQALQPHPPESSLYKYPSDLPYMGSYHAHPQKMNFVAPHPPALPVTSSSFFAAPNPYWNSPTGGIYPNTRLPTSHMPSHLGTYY
Text: The Ets family of proteins is a family of ~30 conserved transcription factors defined by the presence of an ~85 amino acid domain referred to as the Ets domain, which mediates sequence-specific DNA binding to a core DNA element GGAA/T.The Ets family member ERG has been linked to several neoplasms. […] More extensive studies of the effects of over-expression of ERG in prostate cells have recently been carried out and have shown that over-expression of ERG results in increased invasion. […] We will carry out a high throughout screen to identify inhibitors of the interaction between ERG and DNA using a fluorescence polarization (FP) assay with a His-tagged ERG Ets domain and fluorescently-labeled DNA probes to develop small molecule inhibitors of this interaction as probes to test this hypothesis and lay the groundwork for the development of targeted therapies against ERG. This is the counterscreen against the cherry picks. NIH Molecular Libraries Probe Production Network [MLPCN] NIH Chemical Genomics Center [NCGC] Grant: NS066464 PI Name: John Bushweller, University of Virgina
2 ul of protein solution (200 nM ERG domain in 300mM KCl, 50mM Tris-HCl, 1mM EDTA, 1mM DTT, pH 7.5); 20 nl Control plate and compound library plate; 2 ul of 200 nM biotin-DNA; incubate for 10 min at RT; 1 ul of anti-His antibody conjugated to the long-life fluorescent cryptate donner […] (5ng/ul) and streptavidin conjugated to the acceptor compound […] (0.2 ng/ul) mix; incubate 10 min and measure FRET (Excitation = 320 nm, Emission = 615, 665 nm).
Potency is read from the fitted curve at half-maximal effect.

Compound	Potency	activity change, negative = inhibition [%]
COc1cc(NCCCC(C)N)c2ncccc2c1 (configuration not stated)	44.7 µM (active)	
Cc1ccc(N(CCCCN2C(=O)c3ccccc3C2=O)C(=O)c2ccc(Cl)s2)cc1		-1.7
COCCNC(=O)Cn1c(=O)n(CCCC(=O)NCc2ccc3c(c2)OCO3)c(=O)c2sccc21		-28.9
CCCCn1c(N)c(N(CC)C(=O)c2ccc(C#N)cc2)c(=O)[nH]c1=O		-8.75
CN(C(=O)COC(=O)c1ccc(F)c(S(=O)(=O)N2CCOCC2)c1)C1CCS(=O)(=O)C1 (configuration not stated)		-15.2
CC(=O)Nc1ccc(S(=O)(=O)Nc2nc3ccccc3nc2Nc2ccc(O)c(C(=O)O)c2)cc1		-17.6
COc1ccc(OC)c2c1C(=O)c1ccccc1C2=O	35.5 µM (active)	
CC(Oc1ccc(F)cc1)C(=O)Nc1ccc(S(=O)(=O)NC2=NCCCCC2)cc1 (configuration not stated)		-5.41
COc1ccc(CCNC(=O)Cn2cc(C(F)(F)F)cc(Cl)c2=O)cc1		-28.5
O=C(CCN=C1NS(=O)(=O)c2ccccc21)OCc1ccccc1		-3.29
COc1ccc(C(=O)NCc2ccc(OCCN(C)C)cc2)cc1OC		-16.1
Cc1cccc(-n2c(-c3ccccc3)c[nH]c2=S)c1C		-29.7
CCOc1cc(CNc2cccc3[nH]c(C)nc23)ccc1OC		-20.8
CCC1COC(c2cccn2Cc2ccc(Cl)cc2)=N1 (configuration not stated)		7.96
CCn1c(CSc2ncn[nH]2)nc2cc(C(=O)O)ccc21		-12.9
CCN(CC)c1ccc([N+](=O)[O-])cc1C(=O)O		-28
Cc1ccnn1-c1ccc(C(=O)OCC(=O)Nc2ccc(F)cc2)cc1		-27.1
CNC(=O)C(=O)NCCN1CCN(C(=O)c2ccc([N+](=O)[O-])cc2)CC1		-38.6
C=CCn1c2ccccc2c2nnc(SCC(=O)NC(C(=O)OC)C(C)C)nc21 (configuration not stated)		-32.4
CN(CCO)C1=NS(=O)(=O)c2cc([N+](=O)[O-])ccc21	28.2 µM (active)	
O=C(CNC(=S)N(Cc1ccccc1)Cc1cccnc1)NC1CCCCC1		-9.71
CS(=O)(=O)NN1C(=O)c2ccccc2NC1c1cccc(O)c1 (configuration not stated)		-27.5
Cc1cc(C)nc(N2CCN(c3nnnn3-c3ccccc3)CC2)n1		3.18
CCCN1C[C@H](CSC)C[C@@H]2c3cccc4[nH]cc(c34)C[C@H]21	14.1 µM (active)	
CCCN(C(=O)c1nn(-c2ccc(C)cc2)c(=O)c2c1c1ccccc1n2C)c1ccccc1C		-29.5
Cn1ccc(C(=O)OCC(=O)Nc2ccccc2)n1		-10.8

Compound	Potency	activity change, negative = inhibition [%]
N#Cc1c(NC(=O)CCCN2C(=O)c3ccccc3C2=O)oc(-c2ccccc2)c1-c1ccccc1		-4.08
CSc1ccccc1NC(=O)CN(C)C(=O)/C=C/c1ccccc1		-23.6
O=C(NCc1cccnc1)c1ccccc1-c1nc(-c2ccccc2)no1		-23.1
COc1cc(SC)ccc1C(=O)NC(C)C		-29
O=C(Nc1ccc(-c2nc3ccccc3[nH]2)cc1)c1c(F)c(F)c(F)c(F)c1F		-17.1
O=C1c2ccccc2C(=O)c2c1ncn2-c1ccccc1	15.8 µM (active)	
O=C(COC(=O)/C=C/c1ccc([N+](=O)[O-])cc1)NCc1cccs1		-28.9
CCN(CC(=O)N1CCCCCC1)S(=O)(=O)c1ccc(Cl)cc1		-18.2
CCc1cc(C(=O)NNC(=S)Nc2cccc(C)c2)cs1		-26.5
O=C(NC(c1ccccc1)C(Cl)Cl)c1ccccc1 (configuration not stated)		-11.6
O=C1CC(Cc2ccccc2)C(=O)N1c1ccc(Cl)cn1 (configuration not stated)		-9.76
COC(=O)C1=C(C)NC(C)=C(C(=O)OC)C1c1ccc(-c2cccc(Cl)c2Cl)o1		10.5
CCCCn1c(=O)[nH]c2nc3cc(N)ccc3nc2c1=O	50.1 µM (active)	
Cc1cccc(C(=O)NCCNc2nc3cc(C)c(C)cc3cc2C)c1		-17.8
COc1ccc([N+](=O)[O-])c(OC)c1C(=O)NC(=O)Nc1c(F)c(F)c(F)c(F)c1F		-14.5
CC(=O)NNc1cc(N2CCOCC2)nc(N2CCOCC2)n1		0.53
COc1ccc(OC)c(NC(=O)Cn2cnc3sc(C)c(S(=O)(=O)N4CCN(c5ccccc5OC)CC4)c3c2=O)c1		-7.8
COc1ccc(C(=O)N[C@H](C(=O)N2CCN(c3ccccc3F)CC2)C(C)C)cc1		-6.15
S=C(NCc1ccco1)N1CCN(c2ccccn2)CC1		-8.01
COC(OC)c1nc(SCC(=O)Nc2cccc(Cl)c2)ncc1C(=O)O		-14
CC(=O)c1cccc(NC(=O)C(C)OC(=O)CCc2nc3ccccc3c(=O)[nH]2)c1 (configuration not stated)		-21.7
COc1cc(CO)ccc1OCC(=O)Nc1cccc2ccccc12		-34.3
CCOc1ccc(NC(=O)CN(C)C(=O)c2ccccc2CCc2ccccc2)cc1OCC		3.66
CCn1cc(S(=O)(=O)Nc2ccc(Cl)cc2F)cn1		-8.65
COc1ccccc1C(C)NC(=O)c1cc(S(=O)(=O)N2CCCCC2)ccc1C (configuration not stated)		0.53
CC(=O)C(c1ccccc1)C(c1ccccc1)C(C)[N+](=O)[O-] (configuration not stated)		-25.3
